Measurements published in PubChem BioAssay AID1159580 (chemical genetic matrix, 2015).
The campaign covered roughly 5,500 compounds. About 2,000 (36%) were called active. Not shown: some 18% with an inconclusive outcome. Rule as the data show it: active = normalized growth mostly below about 0.91 (no sharp cut-off); inconclusive = no clear call, values can overlap the other calls; inactive = mostly above about 0.92. The list shows a part of the results.

Experiment: chemical genetic growth profiling, strain panel (AID 1159580);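 also: tested at 20 µM; growth read once vehicle control cultures reached saturation at 30 °C; 1 = growth at the plate median or of vehicle wells; lower values mean less growth of the strain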
Conditions: growth OD

Measured: normalized growth

C=C1C(C)C2C(Cc3ccccc3)NC(=O)C23OC(=O)/C=C/C(O)CCCC(C)C/C=C/C3C1O (stereo unspecified)
inactive: S. cerevisiae deletion strains, locus YAL013W, strain DEP1, active compounds read low 1.01 | S. cerevisiae deletion strains, locus YBR021W, strain FUR4, active compounds read low 1.01 | S. cerevisiae deletion strains, locus YBR229C, strain ROT2, active compounds read low 1 | S. cerevisiae deletion strains, locus YCL029C, strain bik1, active compounds read low 0.997 | S. cerevisiae deletion strains, locus YDL035C, strain GPR1, active compounds read low 1.02 | S. cerevisiae deletion strains, locus YDL074C, strain BRE1, active compounds read low 1.04 | S. cerevisiae deletion strains, locus YDL101C, strain DUN1, active compounds read low 1.01 | S. cerevisiae deletion strains, locus YDL134C, strain PPH21, active compounds read low 1.01 | S. cerevisiae deletion strains, locus YDL185W, strain tfp1, active compounds read low 1 | S. cerevisiae deletion strains, locus YDL192W, strain arf1, active compounds read low 1 | S. cerevisiae deletion strains, locus YDR101C, strain arx1, active compounds read low 0.995 | S. cerevisiae deletion strains, locus YDR150W, strain NUM1, active compounds read low 1.01 | S. cerevisiae deletion strains, locus YDR162C, strain NBP2, active compounds read low 0.998 | S. cerevisiae deletion strains, locus YDR318W, strain mcm21, active compounds read low 1 | S. cerevisiae deletion strains, locus YDR388W, active compounds read low 1 | S. cerevisiae deletion strains, locus YDR502C, strain sam2, active compounds read low 0.996 | S. cerevisiae deletion strains, locus YEL061C, strain CIN8, active compounds read low 1 | S. cerevisiae deletion strains, locus YER110C, active compounds read low 0.997 | S. cerevisiae deletion strains, locus YER155C, strain BEM2, active compounds read low 0.993 | S. cerevisiae deletion strains, locus YER167W, strain BCK2, active compounds read low 1.01 | S. cerevisiae deletion strains, locus YGL078C, strain dbp3, active compounds read low 1 | S. cerevisiae deletion strains, locus YGL086W, strain mad1, active compounds read low 0.988 | S. cerevisiae deletion strains, locus YGL248W, strain PDE1, active compounds read low 0.997 | S. cerevisiae deletion strains, locus YGR078C, strain PAC10, active compounds read low 1.02 | S. cerevisiae deletion strains, locus YGR135W, strain pre9, active compounds read low 0.999 | S. cerevisiae deletion strains, locus YGR229C, strain SMI1, active compounds read low 1.03 | S. cerevisiae deletion strains, locus YGR252W, strain gcn5, active compounds read low 1 | S. cerevisiae deletion strains, locus YHR030C, strain SLT2, active compounds read low 1 | S. cerevisiae deletion strains, locus YHR079C, strain IRE1 (second series), active compounds read low 0.987 | S. cerevisiae deletion strains, locus YHR094C, strain hxt1, active compounds read low 1.01 | S. cerevisiae deletion strains, locus YHR129C, strain ARP1, active compounds read low 0.998 | S. cerevisiae deletion strains, locus YHR200W, strain rpn10, active compounds read low 1 | S. cerevisiae deletion strains, locus YIL066C, strain RNR3, active compounds read low 1.02 | S. cerevisiae deletion strains, locus YIL073C, strain SPO22, active compounds read low 1.06 | S. cerevisiae deletion strains, locus YIL125W, strain kgd1, active compounds read low 0.984 | S. cerevisiae deletion strains, locus YIR030C, strain dcg1, active compounds read low 0.998 | S. cerevisiae deletion strains, locus YJL095W, strain BCK1, active compounds read low 1 | S. cerevisiae deletion strains, locus YJL134W, strain LCB3, active compounds read low 1 | S. cerevisiae deletion strains, locus YJL168C, strain set2, active compounds read low 0.998 | S. cerevisiae deletion strains, locus YJL187C, strain SWE1 (second series), active compounds read low 1.01 | S. cerevisiae deletion strains, locus YJR043C, strain POL32, active compounds read low 1.01 | S. cerevisiae deletion strains, locus YJR075W, strain HOC1, active compounds read low 0.996 | S. cerevisiae deletion strains, locus YKL009W, strain mrt4, active compounds read low 1.01 | S. cerevisiae deletion strains, locus YKL068W, active compounds read low 1 | S. cerevisiae deletion strains, locus YKL085W, strain MDH1 (second series), active compounds read low 0.999 | S. cerevisiae deletion strains, locus YKL085W, strain MDH1, active compounds read low 0.999 | S. cerevisiae deletion strains, locus YKL190W, strain CNB1, active compounds read low 1.01 | S. cerevisiae deletion strains, locus YKR001C, strain vps1, active compounds read low 0.994 | S. cerevisiae deletion strains, locus YLR039C, strain RIC1, active compounds read low 1.01 | S. cerevisiae deletion strains, locus YLR058C, strain SHM2, active compounds read low 1 | S. cerevisiae deletion strains, locus YLR102C, strain apc9, active compounds read low 1.01 | S. cerevisiae deletion strains, locus YLR262C, strain YPT6, active compounds read low 1.02 | S. cerevisiae deletion strains, locus YLR268W, strain sec22, active compounds read low 1 | S. cerevisiae deletion strains, locus YLR330W, strain CHS5, active compounds read low 1.01 | S. cerevisiae deletion strains, locus YLR342W, strain FKS1 (second series), active compounds read low 1.02 | S. cerevisiae deletion strains, locus YLR371W, strain rom2, active compounds read low 1.01 | S. cerevisiae deletion strains, locus YLR418C, strain cdc73, active compounds read low 0.995 | S. cerevisiae deletion strains, locus YML016C, strain PPZ1, active compounds read low 1 | S. cerevisiae deletion strains, locus YML032C, strain rad52, active compounds read low 1 | S. cerevisiae deletion strains, locus YML124C, strain tub3, active compounds read low 0.997 | S. cerevisiae deletion strains, locus YMR078C, strain ctf18, active compounds read low 0.992 | S. cerevisiae deletion strains, locus YMR223W, strain ubp8, active compounds read low 1 | S. cerevisiae deletion strains, locus YMR263W, strain SAP30, active compounds read low 1.01 | S. cerevisiae deletion strains, locus YMR307W, strain GAS1, active compounds read low 1.02 | S. cerevisiae deletion strains, locus YNL067W, strain RPL9B, active compounds read low 1.01 | S. cerevisiae deletion strains, locus YNL128W, strain TEP1, active compounds read low 1.01 | S. cerevisiae deletion strains, locus YNL153C, strain GIM3, active compounds read low 1.02 | S. cerevisiae deletion strains, locus YNL233W, strain BNI4, active compounds read low 0.994 | S. cerevisiae deletion strains, locus YNL250W, strain rad50, active compounds read low 1 | S. cerevisiae deletion strains, locus YNL271C, strain bni1, active compounds read low 0.998 | S. cerevisiae deletion strains, locus YNL298W, strain CLA4, active compounds read low 0.995 | S. cerevisiae deletion strains, locus YNL307C, strain MCK1, active compounds read low 1.01 | S. cerevisiae deletion strains, locus YNL322C, strain KRE1, active compounds read low 1.01 | S. cerevisiae deletion strains, locus YNR052C, strain pop2, active compounds read low 1.01 | S. cerevisiae deletion strains, locus YOL006C, strain TOP1, active compounds read low 1.03 | S. cerevisiae deletion strains, locus YOL012C, strain htz1 0.948 | S. cerevisiae deletion strains, locus YOL147C, strain pex11, active compounds read low 0.997 | S. cerevisiae deletion strains, locus YOR061W, strain CKA2, active compounds read low 1 | S. cerevisiae deletion strains, locus YOR069W, strain VPS5, active compounds read low 1 | S. cerevisiae deletion strains, locus YOR136W, strain idh2, active compounds read low 0.999 | S. cerevisiae deletion strains, locus YOR144C, strain elg1, active compounds read low 1 | S. cerevisiae deletion strains, locus YOR184W, strain ser1, active compounds read low 1.03 | S. cerevisiae deletion strains, locus YOR316C, strain cot1, active compounds read low 1 | S. cerevisiae deletion strains, locus YPL055C, strain LGE1, active compounds read low 1.03 | S. cerevisiae deletion strains, locus YPL241C, strain CIN2, active compounds read low 1.01 | S. cerevisiae deletion strains, locus YPR119W, strain clb2, active compounds read low 0.999 | S. cerevisiae deletion strains, locus YPR141C, strain kar3, active compounds read low 1 | S. cerevisiae deletion strains, locus YPR163C, strain tif3, active compounds read low 1 | S. cerevisiae deletion strains, locus YPR167C, strain met16, active compounds read low 0.999 | S. cerevisiae deletion strains, strain wtn01, active compounds read low 0.995 | S. cerevisiae strains, strain wild type, active compounds read low 1.01
